Source: PubChem (several laboratories)
HTR5A ag ctr = counter-screen for OPRM1-OPRD1 agonists: human HTR5A agonism; activation, % at 9.3 µM; P47898; hit rate 0.61% among 340,000; HTR5A agonist assay, luminescence, cell-based; in the data active means activation mostly above about 9.5%, no sharp cut-off; inactive means mostly below about 7.6%;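 further: 0% = cells with vehicle only and 100% = reference agonist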
HTR5A inv ag = counter-screen for OPRM1-OPRD1 inverse agonists: human HTR5A inverse agonism; P47898; HTR5A cell line, luminescence; inhibition, % at 9.3 µM; hit rate 0.083% among 340,000; in the data active means inhibition mostly above about 23%, no sharp cut-off; inactive means mostly below about 18%;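 further: 0% = cells with DMSO and 100% = no-cell wells with DMSO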
OPRM1-OPRD1 ag = OPRM1-OPRD1 heterodimerization agonism. P35372+P41143. cells, luminescence. activation, % at 9.3 µM. hit rate 0.3% among 340,000. AID 504326; in the data active means activation above about 18%;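 further: 0% = vehicle-treated cells and 100% = reference agonist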
Target sequence (P35372 whole entry, looked up): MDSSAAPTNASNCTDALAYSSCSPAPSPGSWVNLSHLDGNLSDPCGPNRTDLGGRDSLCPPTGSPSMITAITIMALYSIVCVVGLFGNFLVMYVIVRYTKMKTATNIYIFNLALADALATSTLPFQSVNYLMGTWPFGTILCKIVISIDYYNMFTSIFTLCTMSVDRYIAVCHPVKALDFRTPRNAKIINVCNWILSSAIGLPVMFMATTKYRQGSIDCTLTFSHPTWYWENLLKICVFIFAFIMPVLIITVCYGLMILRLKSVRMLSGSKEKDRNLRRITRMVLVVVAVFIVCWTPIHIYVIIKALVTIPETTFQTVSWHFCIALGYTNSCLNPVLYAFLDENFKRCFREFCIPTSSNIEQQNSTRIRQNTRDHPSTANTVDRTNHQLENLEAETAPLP
Target sequence (P41143 whole entry, looked up): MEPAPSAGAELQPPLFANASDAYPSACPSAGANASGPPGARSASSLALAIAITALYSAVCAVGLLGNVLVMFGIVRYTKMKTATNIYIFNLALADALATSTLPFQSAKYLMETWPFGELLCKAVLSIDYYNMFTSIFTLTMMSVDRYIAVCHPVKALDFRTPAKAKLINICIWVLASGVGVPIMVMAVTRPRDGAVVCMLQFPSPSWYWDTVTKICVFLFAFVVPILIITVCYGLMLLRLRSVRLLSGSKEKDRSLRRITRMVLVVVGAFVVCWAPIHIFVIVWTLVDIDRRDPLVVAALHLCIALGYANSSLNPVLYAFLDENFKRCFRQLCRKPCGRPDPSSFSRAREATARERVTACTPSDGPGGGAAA
MIN6 prolif = inducers of beta-cell replication in MIN6 cells. MIN6 cells proliferation, ATPlite luminescence, 48 h; cells starved in 0.2% serum; 100% = growth in 10% serum. proliferation, % at 10 µM. hit rate 0.29% among 330,000. AID 2380;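 active means compounds whose signal lies at least 3.5 SD above the mean of all wells on their plate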;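 further: 0% = DMSO-treated cells in low-serum medium and 100% = 10% serum control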
V-ATPase pH = alters yeast V-ATPase proton transport; response, % at 10 µM; hit rate 0.37% among 350,000; AID 504577; S. cerevisiae, pHLuorin cytosolic pH fluorescence; in the data active means response mostly above about 7.3%, no sharp cut-off; inactive means mostly below about 5.4%; further: actives read high
MOR-DOR inv ag = inverse agonists of human mu-delta opioid receptor heterodimerization. P35372+P41143. cell-based MOR-DOR heterodimer luminescence, inverse agonism. inhibition, % at 9.3 µM. hit rate 0.21% among 340,000. AID 504357; in the data active means inhibition above about 22%, passing the limit was not always enough;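 further: 0% = cells with DMSO and 100% = wells without cells with DMSO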
MOR-DOR inv conf = OPRM1-OPRD1 heterodimer inverse agonism, confirmation | shares compounds with MOR-DOR inv ag | cells expressing OPRM1/OPRD1 heterodimer, luminescence | inhibition, % at 9.3 µM | hit rate 20% among 580 | AID 504900; in the data active means inhibition above about 32%;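 further: 0% = cells with DMSO and 100% = wells lacking cells with DMSO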
HTR5A inv count = counter-screen for OPRM1-OPRD1 inverse agonists: human HTR5A inverse agonism; shares compounds with MOR-DOR inv ag; HTR5A-expressing cells, luminescence; inhibition, % at 9.3 µM; 580 tested, under 10 active; AID 504914; call rule not given here;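 further: 0% = cells with DMSO and 100% = no-cell wells with DMSO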
* = called active by the depositor; i = inactive; · = no result shown. Hits are enriched below; roughly 1.7% of the tested compounds scored in any of these assays.

SMILES	HTR5A ag ctr	HTR5A inv ag	OPRM1-OPRD1 ag	MIN6 prolif	V-ATPase pH	MOR-DOR inv ag	MOR-DOR inv conf	HTR5A inv count
COc1ccc(CCNc2nc(C)nc3c2nnn3Cc2ccccc2)cc1	-3	13	2	-2	0	-8	·	·
Cc1ccc(CSc2nnc3c(n2)OC2(Nc4ccccc4-3)C(=O)Nc3ccc(F)cc32)cc1 (stereo not drawn)	-2	5	-14	-1	1	79*	70*	8
CC(=O)Oc1ccc(N(C(C)=O)S(=O)(=O)c2ccc(C)cc2)c2ccccc12	1	10	3	-6	0	-15	·	·
CN1C(=O)C2(NCCc3c2[nH]c2ccccc32)c2ccccc21 (stereo not drawn)	5	-14	1	-3	9	-4	·	·
Cc1cccc(C)c1N=C1C(=O)Nc2ccccc21	-7	28	-9	-4	3	46*	-26	-3
Cc1nn(-c2ccc(Cl)cc2)c(=O)c2ccccc12	-4	10	-3	0	1	17	·	·
O=C1c2ccccc2-c2nccnc21	-5	39*	-14	-2	-1	80*	87*	11
O=C(NNC(=O)C1CCN(C(=O)Nc2ccccc2)CC1)c1ccc(F)cc1	0	0	0	-4	2	0	·	·
Cc1ccc(S(=O)(=O)N2CCN(C(=O)c3ccco3)CC2)cc1	0	-1	-2	1	3	11	·	·
Cc1ccccc1Nc1nc(N)nc(CSc2nnnn2C)n1	4	-11	-2	-2	-2	12	·	·
CN(C)c1ccc(CC(=O)c2nc3ccccc3s2)cc1	-3	7	-3	-2	-5	24*	7	-18
CN(C)CCC1Sc2ccccc2Oc2ccccc21 (stereo not drawn)	3	12	-1	-3	3	3	·	·
Cc1cc(Br)ccc1N=C1C(=O)Nc2ccccc21	-4	15	-10	-1	-1	50*	14	8
O=C(Cc1ccccc1)NNc1ccc2ccccc2c1	1	16	-6	-3	0	33*	-29	2
O=C1Nc2ccc(F)cc2C12Nc1ccccc1-c1nnc(SCc3ccccc3)nc1O2 (stereo not drawn)	-6	16	-14	-2	-2	79*	70*	8
CCCCC(=O)NC(=S)Nc1nnn(CCC)n1	-7	30	-8	2	0	37*	22	-7
CNc1c(NS(=O)(=O)c2ccc(OC)c(Cl)c2)c(=O)oc2ccccc12	-1	16	-3	-6	0	14	·	·
O=C(CNC(=O)c1cccc(Br)c1)N/N=C/c1ccc[nH]1	3	-1	-2	-2	-1	13	·	·
N#CCCNS(=O)(=O)c1ccc(C(=O)OCCCOC(=O)c2ccc(S(=O)(=O)NCCC#N)cc2)cc1	4	3	-3	-3	0	18	·	·
Cc1oc(C(=O)O)cc1COc1ccc2c3c(c(=O)oc2c1C)CCC3	4	-16	-1	-1	-2	5	·	·
Cc1ccc(S(=O)(=O)Nc2cccc3cccnc23)cc1	-6	11	-7	-6	2	44*	11	5
Cc1ccccc1NC(=S)NNc1ncc(C(F)(F)F)cc1Cl	-7	26	-8	1	-6	46*	33*	15
O=C1c2ccccc2-c2c1nc1c([n+]2[O-])CCCC1	-10	18	-16	0	-1	93*	22	1
CCOc1cc(N2CCOCC2)c(OCC)cc1NC(=O)CN1C(=O)NC(Cc2ccccc2)C1=O (stereo not drawn)	2	-8	0	-3	1	2	·	·
CN1C(=O)C(O)(CC(=O)c2ccccn2)c2cc(Br)ccc21 (stereo not drawn)	3	17	-13	-5	-2	74*	i	-11
SMILES	HTR5A ag ctr	HTR5A inv ag	OPRM1-OPRD1 ag	MIN6 prolif	V-ATPase pH	MOR-DOR inv ag	MOR-DOR inv conf	HTR5A inv count
O=C(COC(=O)COc1ccc(Cl)cc1)Nc1cccnc1Cl	·	·	·	·	0	·	·	·
c1ccc(C(c2ccccn2)c2ccccn2)cc1	2	-4	-2	2	-2	9	·	·
CC(=O)NC1C(=O)Nc2c1cccc2C(F)(F)F (stereo not drawn)	3	-5	-7	-3	-1	30*	14	-18
CCOC(=O)C1Oc2ccccc2C(C(=O)OC)=C1C(=O)OC (stereo not drawn)	2	-8	-8	·	-1	40*	i	-4
CC1CCCCC12NC(=O)N(CC(=O)N1CCN(S(=O)(=O)c3ccc(Cl)s3)CC1)C2=O (stereo not drawn)	·	·	·	·	-1	·	·	·
CC(C)CC(C(=O)NC1CCCC1)N(Cc1cccs1)C(=O)c1snc(C(N)=O)c1N (stereo not drawn)	4	-26	0	1	8	-2	·	·
O=C1Nc2ccc(F)cc2C12Nc1ccccc1-c1nnc(SCc3ccccc3Cl)nc1O2 (stereo not drawn)	-2	14	-14	-4	-3	78*	56*	7
CC1CN(CC(=O)Nc2ccc([N+](=O)[O-])cc2Br)CC(C)O1 (stereo not drawn)	9	10	-3	-2	6	14	·	·
Cc1cc(C)nc(NNS(=O)(=O)c2c(F)cc(F)cc2Br)n1	3	-7	-8	-2	0	31*	-93	-37
O=C(N/N=C/c1cccc2cccnc12)c1ccccc1O	-5	18	-7	-6	-4	36*	7	-3
C=CCn1c(=O)c2c(nc3n2CC(C)CN3Cc2ccccc2)n(C)c1=O (stereo not drawn)	0	0	-1	2	5	5	·	·
CC(Oc1ccc([N+](=O)[O-])cc1)C(=O)NCC1CCCO1 (stereo not drawn)	0	1	-2	3	0	8	·	·
CN(C)c1nc(=NCc2cccs2)ss1	-1	2	-12	·	0	59*	30	20
COc1ccccc1C(=O)OCc1ccc2sc(C)nc2c1	-3	-38	-2	0	-4	10	·	·
Cc1cc(C)c(Cn2c(=O)[nH][nH]c2=O)cc1Cn1c(=O)[nH][nH]c1=O	·	·	·	·	2	·	·	·
Cc1ccc(NC(=O)CS(=O)CC(=O)Nc2ccccc2-c2ccc(C)o2)cc1 (stereo not drawn)	-3	8	-6	0	4	35*	3	3
CCCCCNC(=O)CSC1=N/C(=C\c2ccc(Cl)c(Cl)c2)C(=O)N1CC	-2	4	-2	0	2	12	·	·
O=C(c1ccccc1)N1CCN(CC(O)COCC2CC=CCC2)CC1 (stereo not drawn)	4	-10	-1	0	0	5	·	·
